Compound activity deposited in PubChem by The Scripps Research Institute Molecular Screening Center.
The entries come from a sample that favours hits as a whole.
TTR transcr act: TTR transcription activators in neuroblastoma reporter cells, primary screen, cell-based, luminescence, SH-SY5Y, TTR promoter Gaussia luciferase; 100% = recombinant luciferase protein wells; activation, % at 16.7 µM; 1.3% of 92,000 active;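 active = activation above the mean of all tested compounds plus 3 SD, cut at about 9.5% in these data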;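 also: cells exposed to compounds for one day before reading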
TTR inh HuH7: TTR promoter reporter inhibitors in hepatoma cells, counter-screen for TTR transcription activator project, cell-based, luminescence, HuH7 hepatoma | HuH7 TTR promoter-Gaussia luciferase reporter | 4% of 1,100 active | shares compounds with TTR transcr act | inhibition, % at 16.7 µM;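 active = average inhibition above the solvent-only control wells' mean plus 3 SD, cut at about 15% in these data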;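 also: inhibitors lower well luminescence so higher value means more inhibition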
TTR act confirm: TTR transcription activators, retest, confirmation, cell-based, luminescence, SH-SY5Y, triplicate; shares compounds with TTR transcr act; SHSY5Y TTR promoter Gaussia luciferase; 100% = purified Lucia enzyme wells, no cells; 1,100 tested, under 10 active; activation, % at 16.7 µM; AID 1117280, 2014;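 active = mean activation above a set limit taken from the earlier primary screen, cut at about 11% in these data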
Each line names hits and unclear results; the compound was inactive in the other large screens (follow-up assays come after a bar, where shown).

CNc1nc(N)c([N+](=O)[O-])c(Nc2cccc(Br)c2)n1	none
COc1ccc(N=Cc2[nH]c3ccccc3c2O)cc1	TTR transcr act 13.8 | TTR inh HuH7 inactive | TTR act confirm inactive
O=C(c1ccccc1)c1ccc(C(=O)N2CCOCC2)cc1	none
COC(=O)c1ccc(-c2nc(-c3cccs3)no2)cc1	TTR transcr act 13 | TTR inh HuH7 inactive | TTR act confirm inactive
NC(=O)c1nc(-c2ccccc2)c(-c2ccccc2)[nH]c1=O	none
CCOC(=O)N1CCN(C(=O)CNC(=O)c2nn(-c3ccc(OC)cc3)c(=O)c3ccccc23)CC1	TTR transcr act 15 | TTR inh HuH7 inactive | TTR act confirm inactive
CC(=O)N(C)c1cccc([N+](=O)[O-])c1	none
CC(=O)Nc1ccc(S(=O)(=O)Nc2ccc3ccccc3n2)cc1	none
CCCc1nc2ccccc2n1C(CCSC)C(=O)NC(C)(C)C (stereo not given)	none
COc1ccc(C=O)cc1-c1cc(C(C)=O)c2n(c1=O)CCC2	none
CCOC(=O)c1cnn2c(C)cc(-c3ccc(F)cc3)nc12	none
C#CCN1CC(COc2ccccc2)OCCS1(=O)=O (stereo not given)	none
Cc1cc2nc(-c3cccc(Br)c3)c(CC(C)(C)C)n2c(C)c1Br	none
Cc1cc2oc(C(=O)N(Cc3ccc(N(C)C)cc3)CC3CCCO3)c(C)c2cc1C (stereo not given)	TTR transcr act 51 | TTR inh HuH7 inactive | TTR act confirm inactive
CN(CCOc1ccc(Cl)cc1)C(=O)Cc1ccc(S(=O)(=O)N2CCOCC2)s1	none
CCOC(=O)c1sc(NC(=O)c2ccc(S(=O)(=O)N3CCOCC3)cc2)nc1-c1ccccc1	none
CCCCCCCCN1C(=O)[C@@H](CC(=O)N2CCCC2)C[C@@]2(C(=O)OC)C1=C[C@H](C(C)C)O[C@@H]2C1CC1	none
CC(C)N1CCCCC(NC(=O)c2cccs2)C1=O (stereo not given)	none
CCN=C1SC(C(=O)Nc2cc(Cl)cc(Cl)c2)CC(=O)N1CC (stereo not given)	none
COCCCNC(=O)c1cccc(OC)c1OC	none
CCc1nnc(NC(=O)CSc2nnc(-c3ccccc3O)n2CC)s1	TTR transcr act 22 | TTR inh HuH7 inactive | TTR act confirm inactive
CCOC(=O)C1(C)CCN1C(=O)Cc1ccc(OC)cc1 (stereo not given)	none
COC(=O)[C@]12CCCCC=C1N(Cc1ccc(OC)cc1)C(=O)[C@@H]2CC(=O)N1CCN(C(=O)c2ccco2)CC1	none
Cc1ccc(/C=N/n2c(-c3ccncc3)n[nH]c2=S)cc1	none
COc1ccc(C(=O)CSc2ccc(-c3ccccc3)nn2)cc1	none
CCCCn1nnnc1C(c1cc2ccccc2o1)N(Cc1ccccc1)Cc1ccccc1 (stereo not given)	none
CC(C)c1cccc(O)c(=O)c1	TTR transcr act 10 | TTR inh HuH7 inactive | TTR act confirm inactive
COC(=O)[C@]12C[C@H](CC(=O)NCCCN3CCCC3=O)C(=O)N(Cc3ccco3)C1=C[C@H](COCc1ccccc1)O[C@@H]2C	none
O=C(O)CCNS(=O)(=O)c1ccc2ccccc2c1	none
NS(=O)(=O)c1ccc(NC(=O)CSc2nc3c(c(=O)[nH]2)CCCC3)cc1	none
Cc1nn(C)c(C)c1CCC(=O)N1CCCC(C(=O)c2cccc(OC(C)C)c2)C1 (stereo not given)	TTR transcr act 10 | TTR inh HuH7 inactive | TTR act confirm inactive
COc1ccc(Cc2nc3ccc(C(=O)NCc4cc(C)no4)cc3o2)cc1OC	TTR transcr act 9.9 | TTR inh HuH7 inactive | TTR act confirm inactive
C[C@H]1C2CC(OC(=O)Nc3ccc(C#N)cc3)C(C2)[C@H]2CCCCN21 (stereo not given in full)	none
CC1CCN(S(=O)(=O)c2cccc(C(=O)Nc3nncs3)c2)CC1	none
COc1cccc(C2CC(c3cccs3)=NN2C(=S)Nc2ccccc2)c1OC (stereo not given)	none
COc1ccc(N=Cc2c[nH][nH]c2=O)cc1	none
COc1cccc(NC(=O)COC(=O)c2c3c(nc4ccccc24)CCC(C)C3)c1 (stereo not given)	TTR transcr act 11 | TTR inh HuH7 inactive | TTR act confirm inactive
COc1ccc(C=O)c(OCc2cn(CC(=O)c3ccc(O)cc3)nn2)c1	none
N#CC(c1cccc([N+](=O)[O-])c1)C(CC(=O)c1ccccc1)c1ccccc1 (stereo not given)	none
CCOc1ccc(CCNC(=O)CCS(=O)(=O)c2ccc(Cl)cc2)cc1OCC	none
S=C(Nc1ccccc1Br)OCCN1CCCC12CCC(c1ccccc1)CC2 (stereo not given)	none
Cn1cccc1/C=N/n1c(-c2ccc(Cl)cc2)n[nH]c1=S	none
C[C@@H]1C[C@H]2O[C@@H]2/C=C\C=C\C(=O)Cc2cc(O)cc(O)c2C(=O)O1	none
O=C1CCC(CCc2nc3ccccc3[nH]2)(c2ccccc2)C(=O)N1 (stereo not given)	TTR transcr act 21 | TTR inh HuH7 inactive | TTR act confirm inactive
COc1cccc(NC(=O)COC(=O)c2c(F)cccc2Cl)c1	none
CCN1CCCCC(NC(=O)c2ccccc2OC)C1=O (stereo not given)	none
C=CCN1CC(COc2ccc(OC)cc2)OCCS1(=O)=O (stereo not given)	none
O=C(NCCc1c[nH]c2ccccc12)[C@H](Cc1c[nH]c2ccccc12)NC1(C(=O)NC2CCCCC2)CCCCCCC1	none
CCOC(=O)Cc1csc(NC(=O)COc2cccc(C)c2)n1	none
CC(=O)c1sc2nc(-c3ccc(C)cc3)c3c(c2c1N)CCCC3	none
CN(CC(=O)N1CCCCCC1)S(=O)(=O)c1ccc(Br)cc1	TTR transcr act 20 | TTR inh HuH7 inactive | TTR act confirm inactive
N#Cc1cccc(NC(=O)OC2CC3CC2[C@H]2CCCCN2[C@H]3Cc2ccccc2)c1 (stereo not given in full)	none
CCOC(=O)[C@]12CCC=C1N(Cc1cccc3ccccc13)C(=O)[C@H](CC(=O)NCc1ccc(C)o1)C2	none
COC(=O)[C@]12C[C@H](CC(=O)NCC34CC5CC(CC(C5)C3)C4)C(=O)N(CCc3ccc(OC)c(OC)c3)C1=C[C@H](COCc1ccccc1)O[C@@H]2C	none
Cc1ccccc1-c1cc(C(=O)NCc2ccco2)n(CC2CC(c3cccnc3)=NO2)n1 (stereo not given)	none
CC(C)c1cc(-c2n[nH]c(=S)n2Cc2ccccc2)cs1	TTR transcr act 11 | TTR inh HuH7 inactive | TTR act confirm inactive
CC(C)(Cc1nc2ccccc2[nH]1)C(=O)O	none
C(=C\c1ccccc1)/CN1CCN(C(c2ccccc2)c2nnnn2C2CCCCC2)CC1 (stereo not given)	none
CC(C)Oc1cccc(-c2csc(N3CCC(C(N)=O)CC3)n2)c1	none
COc1cccc(C(=O)NOCc2ccc(C)cc2)c1OC	TTR transcr act 9.7 | TTR inh HuH7 inactive | TTR act confirm inactive
COc1ccc(OC)c(CN2C(=O)CSCC2(C)c2nnnn2C2CCCC2)c1 (stereo not given)	none
CC(C)C[C@@H](COCc1ccc(C(F)(F)F)cc1)N1CCN(C(=O)c2ccc(C(F)(F)F)cc2)CCC1=O	none
N#Cc1ccsc1NC(=O)CCN1C(=O)C2CCCCC2C1=O (stereo not given)	none
CCN=C1SC(C(=O)Nc2cccc(C)c2)CC(=O)N1CC (stereo not given)	none
O=C1[C@H](c2ccccc2)[C@@H](c2ccncc2)N1c1ccncc1	none
Cn1c(=O)c2c(nc(NCc3ccc4c(c3)OCO4)n2Cc2ccc(F)cc2)n(C)c1=O	none
